In PubChem BioAssay (NCATS):
Inconclusive results are not listed. Entries that show only a call come without a potency. The source made the active and inactive calls. Unless noted, calls follow the shape of the dose curve; as a rule, active = well fitted curve in the direction sought with a large enough effect in the repeat runs; inconclusive = weak or mixed curves; inactive = no such curve, though single readings can be large; an effect the other way counts as inactive or inconclusive.

Columns and labels:
[1] = Primary qHTS for small molecule stabilizers of the endoplasmic reticulum resident proteome: Secreted ER Calcium Modulated Protein (SERCaMP) assay (AID 1508630; active = well fitted curve in the direction sought with a large enough effect; an effect the other way counts as inactive or inconclusive)
In short: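 The SH-SY5Y reporter protocol was run at 3 concentrations up to 38.3 uM (primary) or 11 concentrations (follow-up): 16 h compound, 100 nM thapsigargin for 4 h, then extracellular luciferase luminescence.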

[2] = biological target: Cytochrome P450 3A4 (Homo sapiens) (UniProt P08684); assay: Cytochrome P450 family 3 subfamily A member 4 (CYP3A4) small molecule antagonists: luciferase qHTS assay (AID 1645841); also: nearly all actives have a fitted effect of over 45% in size
In short: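 P450-Glo CYP3A4 enzyme with proluciferin substrate preincubated 10 min with compound at room temperature, then NADPH regeneration 1 h. Luciferin detection reagent added for 20 min; luminescence recorded. Ketoconazole positive control.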

[3] = biological target: Calcium and integrin-binding protein 1 (Homo sapiens) (UniProt Q99828); assay: Primary qHTS for Identification of Calcium Integrin Binding Protein 1 (CIB1) Competitor (AID 1508620; active = well fitted curve in the direction sought with a large enough effect; an effect the other way counts as inactive or inconclusive;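 also: GST tagged CIB1 binding a fluorescein labelled alphaIIb integrin peptide tracer; top concentration of the series differs between compounds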)
In short: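 Fluorescence polarization competition: GST-tagged CIB1 (1 uM final) preincubated with compound 15 min at room temperature, then FITC-labelled alphaIIb peptide (100 nM final) added. After 15 min at room temperature, polarization read at Ex 480/Em 540.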

[4] = biological target: Cytochrome P450 2D6 (Homo sapiens) (UniProt P10635); assay: Cytochrome P450 family 2 subfamily D member 6 (CYP2D6) small molecule antagonists: luciferase biochemical (cell-free) qHTS assay (AID 1645840); also: nearly all actives have a fitted effect of over 55% in size; also: potency is read from the fitted curve at half-maximal effect
In short: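 P450-Glo CYP2D6 system: proluciferin substrate converted by enzyme to luciferin, read by luminescence proportional to activity. Enzyme-substrate mix with compound 10 min at room temperature, then NADPH regeneration 1 h before detection reagent.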

[5] = biological target: Cytochrome P450 2C9 (Homo sapiens) (UniProt P11712); assay: Cytochrome P450 family 2 subfamily C member 9 (CYP2C9) small molecule antagonists: luciferase biochemical (cell-free) qHTS assay (AID 1645842); also: nearly all actives have a fitted effect of over 55% in size; also: potency is read from the fitted curve at half-maximal effect
In short: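 P450-Glo CYP2C9 system: proluciferin substrate with enzyme in mix containing 0.4% BSA, 10 min at room temperature, then NADPH regeneration solution added and incubated 1 h at 37C. Detection reagent stopped reaction; luminescence read after 20 min as RLU.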

Cytochrome P450 2C9 (Homo sapiens), sequence (P11712 whole entry, looked up): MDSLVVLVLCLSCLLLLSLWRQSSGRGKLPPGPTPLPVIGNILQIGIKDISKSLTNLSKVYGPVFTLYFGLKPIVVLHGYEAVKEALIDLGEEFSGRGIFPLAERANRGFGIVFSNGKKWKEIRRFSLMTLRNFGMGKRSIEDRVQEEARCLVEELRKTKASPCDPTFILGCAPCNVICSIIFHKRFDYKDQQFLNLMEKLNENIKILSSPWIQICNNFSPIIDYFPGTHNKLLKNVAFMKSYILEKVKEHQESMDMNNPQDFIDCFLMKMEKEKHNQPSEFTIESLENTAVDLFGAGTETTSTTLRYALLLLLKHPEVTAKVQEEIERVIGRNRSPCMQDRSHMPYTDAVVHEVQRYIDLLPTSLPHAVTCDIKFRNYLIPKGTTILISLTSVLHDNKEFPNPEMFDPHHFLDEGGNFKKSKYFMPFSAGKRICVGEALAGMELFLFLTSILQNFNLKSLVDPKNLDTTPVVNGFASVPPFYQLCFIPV
Cytochrome P450 2D6 (Homo sapiens), sequence (P10635 whole entry, looked up): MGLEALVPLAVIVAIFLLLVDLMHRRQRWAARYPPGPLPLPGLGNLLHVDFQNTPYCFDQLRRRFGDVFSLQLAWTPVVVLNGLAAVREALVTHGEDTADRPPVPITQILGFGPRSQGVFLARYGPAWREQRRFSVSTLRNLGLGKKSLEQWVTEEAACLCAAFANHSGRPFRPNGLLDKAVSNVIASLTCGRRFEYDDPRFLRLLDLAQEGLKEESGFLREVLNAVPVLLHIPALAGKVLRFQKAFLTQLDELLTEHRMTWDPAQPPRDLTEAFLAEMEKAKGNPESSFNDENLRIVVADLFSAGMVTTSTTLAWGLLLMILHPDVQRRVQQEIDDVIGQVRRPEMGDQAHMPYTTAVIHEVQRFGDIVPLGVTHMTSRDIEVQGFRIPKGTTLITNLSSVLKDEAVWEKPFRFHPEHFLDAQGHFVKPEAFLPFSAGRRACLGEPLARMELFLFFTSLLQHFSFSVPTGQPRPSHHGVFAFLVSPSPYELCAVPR
Calcium and integrin-binding protein 1 (Homo sapiens), sequence (Q99828 whole entry, looked up): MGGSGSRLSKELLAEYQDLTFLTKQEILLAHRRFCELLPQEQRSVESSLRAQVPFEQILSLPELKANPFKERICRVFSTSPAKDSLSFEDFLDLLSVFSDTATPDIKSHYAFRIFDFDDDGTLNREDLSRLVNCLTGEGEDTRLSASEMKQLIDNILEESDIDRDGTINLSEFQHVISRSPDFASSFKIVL
Cytochrome P450 3A4 (Homo sapiens), sequence (P08684 whole entry, looked up): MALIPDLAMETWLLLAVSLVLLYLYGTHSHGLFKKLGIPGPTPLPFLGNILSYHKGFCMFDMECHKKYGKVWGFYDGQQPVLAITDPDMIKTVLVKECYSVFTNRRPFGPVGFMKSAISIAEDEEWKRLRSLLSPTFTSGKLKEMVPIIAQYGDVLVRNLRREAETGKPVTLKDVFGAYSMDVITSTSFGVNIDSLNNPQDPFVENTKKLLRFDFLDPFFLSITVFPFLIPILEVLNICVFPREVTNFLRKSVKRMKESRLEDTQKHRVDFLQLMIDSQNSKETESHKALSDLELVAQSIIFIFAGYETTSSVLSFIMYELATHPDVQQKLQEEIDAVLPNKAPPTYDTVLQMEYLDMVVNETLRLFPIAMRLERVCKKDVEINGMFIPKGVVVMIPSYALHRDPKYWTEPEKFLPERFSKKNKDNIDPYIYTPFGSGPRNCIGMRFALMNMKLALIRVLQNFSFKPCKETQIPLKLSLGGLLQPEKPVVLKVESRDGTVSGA

With `COC(=O)C1=CO[C@@H](O[C@@H]2O[C@H](CO)[C@@H](O)[C@H](O)[C@H]2O)[C@@H]2[C@@H](C)[C@@H](O)C[C@H]12` as the compound, how does the outcome [1] read?
Its outcome is “inactive”.

Which Potency [2] does the source give for `COCCN(C)Cc1ccc2nc3sc(C(=O)N(C)C4CCCCC4)cn3c2c1` here?
Its Potency is “inactive”.

With `CCOC(=O)[C@H](CCc1ccccc1)CC1(C(=O)N[C@H]2CCc3ccccc3N(CC(=O)O)C2=O)CCCC1` as the compound, how does the Potency [3] read?
The Potency was “inactive”.

And the Potency [4]?
The Potency was “inactive”.

What about the Potency [5] of the same compound?
The Potency was “inactive”.

Which Potency [3] does the source give for `CCOC(=O)N1CCC(NCCNC(=O)c2ccccc2C)CC1` here?
Its Potency is “inactive”.

What about the Potency [4] of the same compound?
The Potency was 10.7 µM (active).

What about the Potency [5] of the same compound?
The Potency was “inactive”.

For `O=C1N(CC2CCCCN2)CCN1c1ccccc1` (stereo not given), which Potency [3] is on record?
Its Potency is “inactive”.

And the Potency [4]?
Its Potency is 15.1 µM (active).

What about the Potency [5] of the same compound?
The Potency was “inactive”.

With `FC(F)(F)c1cc(C(F)(F)F)c2ccc3nc(-c4nnco4)cn3c2n1` as the compound, how does the Potency [3] read?
The Potency was “inactive”.

What about the Potency [4] of the same compound?
The Potency was “inactive”.

What about the Potency [5] of the same compound?
Its Potency is “inactive”.

What does the source list for `CC(=O)N1CCN(NC(=O)c2ccc(F)cc2)CC1`?
Potency [3]: inactive; Potency [4]: inactive; Potency [5]: inactive

With `c1ccc(C(OC2CCN(CCCc3nn[nH]n3)CC2)c2ccccc2)cc1` as the compound, how does the Potency [3] read?
The Potency was “inactive”.

And the Potency [4]?
Its Potency is 6.01 µM (active).

And the Potency [2]?
The Potency was “inactive”.

What about the Potency [5] of the same compound?
The Potency was “inactive”.

With `CCNC(=O)[C@H]1O[C@H](n2cnc3c(NCC(c4ccccc4)c4ccccc4)nc(C(=O)NCCNC(=O)NC4CCN(c5ccccn5)CC4)nc32)[C@H](O)[C@@H]1O` as the compound, how does the Potency [3] read?
The Potency was “inactive”.

And the Potency [4]?
Its Potency is 23.9 µM (active).

What about the Potency [5] of the same compound?
Its Potency is 3.79 µM (active).

Which results are given for `Cc1[nH]cnc1C1CCN(c2nc3cccc4c3n2CCC4=O)CC1`?
Potency [3]: inactive; Potency [4]: 9.52 µM (active); Potency [5]: 9.52 µM (active)

What does the source list for `CN(C)c1cccc(-c2c3c(=O)n(-c4ccccc4Cl)[nH]c3cc(=O)n2C)c1`?
Potency [3]: inactive; Potency [4]: inactive; Potency [5]: 5.35 µM (active)
